One assay concerns the target T1, MAP kinase-activated protein kinase 5 (Homo sapiens) (UniProt Q8IW41).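 Also: mean inhibition of PRAK measured in the GSK PKIS screen.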
T1 sequence (whole entry): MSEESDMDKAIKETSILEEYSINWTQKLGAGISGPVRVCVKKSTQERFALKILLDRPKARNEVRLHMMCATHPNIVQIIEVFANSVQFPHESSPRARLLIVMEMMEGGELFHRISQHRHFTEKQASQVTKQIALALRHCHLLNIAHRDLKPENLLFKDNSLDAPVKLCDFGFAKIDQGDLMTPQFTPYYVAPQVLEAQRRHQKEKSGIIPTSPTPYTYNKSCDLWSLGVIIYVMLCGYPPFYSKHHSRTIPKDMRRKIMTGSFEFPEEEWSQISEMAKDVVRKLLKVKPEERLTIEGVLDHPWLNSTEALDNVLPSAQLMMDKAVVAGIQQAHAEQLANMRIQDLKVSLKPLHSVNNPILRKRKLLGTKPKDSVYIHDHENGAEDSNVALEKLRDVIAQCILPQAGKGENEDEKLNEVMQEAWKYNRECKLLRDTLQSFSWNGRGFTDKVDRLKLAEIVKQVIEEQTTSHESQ
As to conditions: at 1 µM.
As a reminder, the inhibition is the change of the read-out against control, counted positive when it falls. Regarding `CS(=O)(=O)CCNCc1cc(-c2cc3c(Nc4ccc(OCc5cccc(F)c5)c(Cl)c4)ncnc3s2)cs1`, the inhibition came to 1.6%.
Consider `Fc1ccc(-c2c(-c3ccncc3)nc3n2CCS3)cc1`, for which the inhibition was determined as 1.61%.
Regarding `Cc1ccc(NC(=O)c2ccoc2)cc1-c1ccc(C(=O)NCC2CC2)cc1`, the inhibition came to 0.83%.
Still for that read-out and setting: with `NS(=O)(=O)c1ccc(N/N=C2\C(=O)Nc3ccc(-c4cnco4)cc32)cc1` the figure was 3.26%.
Same read-out and setting: with `O=C(Nc1n[nH]c2cc(-c3cc(F)ccc3F)ccc12)C1CC1` the figure was 0.41%; with `Nc1nccc(-c2c(-c3ccc(F)cc3)ncn2C2CCC(O)CC2)n1` (configuration not stated), -0.32%.
In the case of `C[C@@H](Oc1cc(-n2cnc3ccc(OC4CCN(C)CC4)cc32)sc1C(N)=O)c1ccccc1Cl`, the inhibition was found to be 1.54%.
Regarding `CCS(=O)(=O)c1ccc(OC)c(Nc2ncc(-c3cccc(-c4ccccc4F)c3)o2)c1`, the inhibition was -0.29%.
In the case of `O=C1Nc2ccc(I)cc2C1=Cc1cc(Br)c(O)c(Br)c1`, the inhibition came out at 1.78%.
As to `COc1cccc(/C=N/Nc2ncnc3c2cnn3-c2cccc(OC)c2)c1`, the inhibition was 1.08%.
On to `COc1cc2ncn(-c3cc(OCc4cccs4)c(C(N)=O)s3)c2cc1OC`, for which the inhibition came out at 5.17%.
With `NC(=O)c1ccc(Oc2nccc(-c3c(-c4ccc(F)cc4)ncn3C3CCNCC3)n2)cc1`, the inhibition worked out at 2.54%.
Take `CN(C)CCCNc1nccc(-c2c(-c3ccc(F)cc3)nn3cc(C(F)(F)F)ccc23)n1`: the inhibition was -0.97%.
Consider `O=C1NC(=O)C(c2cccc(Cl)c2)=C1Nc1ccc(Cl)c(C(=O)O)c1`, for which the inhibition was found to be 2.67%.
On the same count and under the same terms, to `NC(=O)Cc1ccccc1Oc1nccc(-c2c(-c3ccc(F)cc3)ncn2C2CCNCC2)n1` belongs -0.72%.
In the case of `Fc1ccc(-c2ncn(C3CCNCC3)c2-c2ccnc(Oc3ccc(F)c(F)c3)n2)cc1`, the inhibition worked out at 1.56%.
Turning to `O=C(Nc1n[nH]c2cc(-c3ccccc3)ccc12)C1CC1`, the inhibition came to 0.86%.
For the compound `Cc1nnc(-c2ccc(C)c(-c3ccc(C(=O)NCc4ccc(Cl)cc4)cc3)c2)o1`, the inhibition is 2.59%.

For another assay, the target named is Serine/threonine-protein kinase SIK1 (Homo sapiens) (UniProt P57059). As to conditions: at 0.1 µM.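 Also: reported as mean inhibition, part of the GSK PKIS screen.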
Serine/threonine-protein kinase SIK1 (Homo sapiens), sequence (P57059 whole entry): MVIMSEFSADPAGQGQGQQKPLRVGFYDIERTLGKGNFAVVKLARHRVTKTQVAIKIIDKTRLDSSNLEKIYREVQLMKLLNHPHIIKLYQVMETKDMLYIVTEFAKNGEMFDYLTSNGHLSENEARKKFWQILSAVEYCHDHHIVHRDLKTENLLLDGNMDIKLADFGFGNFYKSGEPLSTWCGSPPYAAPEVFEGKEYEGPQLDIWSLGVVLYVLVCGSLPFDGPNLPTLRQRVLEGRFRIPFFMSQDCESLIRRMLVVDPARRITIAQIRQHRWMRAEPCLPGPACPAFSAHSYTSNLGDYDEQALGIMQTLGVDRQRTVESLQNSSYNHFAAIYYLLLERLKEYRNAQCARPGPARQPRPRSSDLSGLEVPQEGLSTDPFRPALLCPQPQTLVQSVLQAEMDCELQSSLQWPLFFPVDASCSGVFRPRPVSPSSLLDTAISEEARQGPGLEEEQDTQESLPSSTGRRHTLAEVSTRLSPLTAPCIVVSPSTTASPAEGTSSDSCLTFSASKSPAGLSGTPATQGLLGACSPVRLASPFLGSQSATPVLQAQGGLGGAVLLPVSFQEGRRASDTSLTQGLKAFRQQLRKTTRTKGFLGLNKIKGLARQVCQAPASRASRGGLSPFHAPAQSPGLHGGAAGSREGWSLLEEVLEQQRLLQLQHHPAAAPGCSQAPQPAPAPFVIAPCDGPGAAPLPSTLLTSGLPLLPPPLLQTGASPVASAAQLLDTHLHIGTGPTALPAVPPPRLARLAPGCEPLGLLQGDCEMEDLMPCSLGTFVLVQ
For `COc1ccc2ncn(-c3cc(O[C@H](C)c4ccccc4Cl)c(C(N)=O)s3)c2c1`, the inhibition turned out to be 4.44%.
Take `C#Cc1cccc(Nc2ncnc3ccc(OCCCCNCCS(C)(=O)=O)cc23)c1`: the inhibition came out at 8.26%.
Same read-out and setting: to `NS(=O)(=O)c1ccc(Nc2cc(-c3ccc(O)c(F)c3)n[nH]2)cc1` belongs -8.2%; to `C[C@@H](Oc1cc(-n2cnc3ccc(OCC4CCN(C)CC4)cc32)sc1C(N)=O)c1ccccc1Cl`, 11.5%; to `Fc1ccc(-c2ncn(CCCN3CCOCC3)c2-c2ccncc2)cc1`, -2.01%.
Still for that read-out and setting: to `NS(=O)(=O)c1ccc(N/N=C2\C(=O)Nc3ccc(C(=O)NCCCn4ccnc4)cc32)cc1` belongs 7.49%; to `COc1ccc2cc(-c3c(-c4ccncc4)nc(-c4ccc(S(C)(=O)=O)cc4C)n3C)ccc2c1`, 5.28%.
In the case of `Clc1ccc(CNc2nccc(-c3cnn4ncccc34)n2)cc1`, the inhibition is 0.93%.
With `COC(=O)Nc1nc2ccc(Sc3ccc(NC(=O)Nc4cc(C(F)(F)F)ccc4F)cc3)cc2[nH]1`, the inhibition came to 3.94%.
Turning to `Fc1ccc(-c2ncn(C3CCNCC3)c2-c2ccnc(Oc3ccc4c(c3)OCO4)n2)cc1`, the inhibition turned out to be 5.99%.
As for `Cc1ccc(C(=O)NC(C)C)cc1-c1ccc(C(=O)NCC2CC2)cc1`, the inhibition was -0.49%.
Regarding `CCS(=O)(=O)c1ccc(OC)c(Nc2ncc(-c3ccccc3Cl)o2)c1`, the inhibition came out at 2.08%.
The same measure, in the same setting: to `NC(=O)c1cc(-c2ccncc2)cc(-c2ccccc2)c1N` belongs 5.39%; to `c1ccc(-c2n[nH]cc2-c2ccnc(-c3ccc(OCCN4CCOCC4)cc3)c2)nc1`, 0.04%.
As to `Cc1ccc(C(=O)NC2CCC2)cc1-c1ccc(C(=O)NCC2CC2)cc1`, the inhibition was 6.34%.
For the compound `CN(c1ccc(NC(=O)Nc2c(Cl)cccc2Cl)cc1)c1ccnc(Nc2cccc(CS(C)(=O)=O)c2)n1`, the inhibition stood at 5.71%.
The same measure, in the same setting: to `CS(=O)(=O)CCNCc1cc(-c2cc3c(Nc4ccc(OCc5cccc(F)c5)c(Cl)c4)ncnc3s2)cs1` belongs 7.53%; to `Fc1ccc(-c2c(-c3ccncc3)nc3n2CCS3)cc1`, 5%; to `Cc1ccc(NC(=O)c2ccoc2)cc1-c1ccc(C(=O)NCC2CC2)cc1`, 2.51%.
With `NS(=O)(=O)c1ccc(N/N=C2\C(=O)Nc3ccc(-c4cnco4)cc32)cc1`, the inhibition came to 1.71%.
As for `O=C(Nc1n[nH]c2cc(-c3cc(F)ccc3F)ccc12)C1CC1`, the inhibition is 5.25%.
For `Nc1nccc(-c2c(-c3ccc(F)cc3)ncn2C2CCC(O)CC2)n1` (configuration not stated), the inhibition was found to be 0.06%.
`C[C@@H](Oc1cc(-n2cnc3ccc(OC4CCN(C)CC4)cc32)sc1C(N)=O)c1ccccc1Cl`: the inhibition was 3.1%.
Consider `CCS(=O)(=O)c1ccc(OC)c(Nc2ncc(-c3cccc(-c4ccccc4F)c3)o2)c1`, for which the inhibition came out at 0.43%.
As for `O=C1Nc2ccc(I)cc2C1=Cc1cc(Br)c(O)c(Br)c1`, the inhibition worked out at 8.91%.
For `COc1cccc(/C=N/Nc2ncnc3c2cnn3-c2cccc(OC)c2)c1`, the inhibition is 5.07%.
Same read-out and setting: to `COc1cc2ncn(-c3cc(OCc4cccs4)c(C(N)=O)s3)c2cc1OC` belongs 4.36%.
`NC(=O)c1ccc(Oc2nccc(-c3c(-c4ccc(F)cc4)ncn3C3CCNCC3)n2)cc1`: the inhibition turned out to be 4.73%.
The same measure, in the same setting: with `CN(C)CCCNc1nccc(-c2c(-c3ccc(F)cc3)nn3cc(C(F)(F)F)ccc23)n1` the figure was 3.07%; with `O=C1NC(=O)C(c2cccc(Cl)c2)=C1Nc1ccc(Cl)c(C(=O)O)c1`, 4.05%.
The same measure, in the same setting: with `NC(=O)Cc1ccccc1Oc1nccc(-c2c(-c3ccc(F)cc3)ncn2C2CCNCC2)n1` the figure was 3.93%; with `Fc1ccc(-c2ncn(C3CCNCC3)c2-c2ccnc(Oc3ccc(F)c(F)c3)n2)cc1`, 1.72%.
Turning to `O=C(Nc1n[nH]c2cc(-c3ccccc3)ccc12)C1CC1`, the inhibition amounted to 5.14%.
Still for that read-out and setting: with `Cc1nnc(-c2ccc(C)c(-c3ccc(C(=O)NCc4ccc(Cl)cc4)cc3)c2)o1` the figure was 1.09%.

The record behind these values is ChEMBL document CHEMBL1961873, “Compounds: GSK PKIS; Assays: Nanosyn kinase panel” (2012).
